Results on eight molecules are retold here after PubChem BioAssay (NCI).

The structures appear in SMILES notation. The panel holds about 83,000 compounds, 20% with a hit somewhere; the sample as a whole holds those more often.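 96-well plates, one dose, 48 hours. Percent growth reported; active if below 10.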 Values without a mark were called inactive. The source made the active and inactive calls.

What all share (experiment): NCI-60 one-dose screen, 48 h (100 = growth as untreated, 0 = no growth, -100 = all killed)
One assay relates to SK-MEL-2 melanoma. To be noted: 10 µM unless noted.
The next assay concerns EKVX NSCLC. Particulars: 10 µM unless noted.
In the next assay the test system is SN12C renal. Particulars: 10 µM unless noted.
The test system of the next assay is UO-31 renal. Particulars: 10 µM unless noted.
In a further assay the test system is ACHN renal. To be noted: 10 µM unless noted.
The next assay concerns CAKI-1 renal. To be noted: 10 µM unless noted.
A further assay deals with A498 renal. Particulars: 10 µM unless noted.
Another assay relates to CCRF-CEM leukemia. Particulars: 10 µM unless noted.
The next assay has as its system MOLT-4 leukemia. Particulars: 10 µM unless noted.
In another assay the test system is SR leukemia. Particulars: 10 µM unless noted.
A further assay deals with RPMI-8226 leukemia. To be noted: 10 µM unless noted.
The next assay concerns OVCAR-8 ovarian. To be noted: 10 µM unless noted.
For another assay, the system named is OVCAR-5 ovarian. Particulars: 10 µM unless noted.
The subject of a further assay is OVCAR-4 ovarian. To be noted: 10 µM.
In a further assay the test system is SK-OV-3 ovarian. Particulars: 10 µM unless noted.
The next assay has as its system IGROV1 ovarian. To be noted: 10 µM unless noted.
The next assay deals with OVCAR-3 ovarian. To be noted: 10 µM unless noted.
In the next assay the test system is HS 578T breast. To be noted: 10 µM unless noted.
The next assay deals with NCI/ADR-RES ovarian. Particulars: 10 µM unless noted.
The test system of the next assay is TK-10 renal. Particulars: 10 µM unless noted.

As for `CCOC(=O)c1c[nH]n2c(=S)ncnc12`, the growth in the assay with SK-MEL-2 melanoma is 94.8%; with EKVX NSCLC, 108%; in the assay with SN12C renal, 99.4%; with UO-31 renal it was 84.8%; in the assay on ACHN renal it was 99.7%; in the assay on CAKI-1 renal, 102%. For the same molecule, the growth in the assay with A498 renal was 98.5%; in the assay on CCRF-CEM leukemia, 101%; in the assay on MOLT-4 leukemia it was 90.7%; with SR leukemia it was 107%; with RPMI-8226 leukemia it was 107%; in the assay with OVCAR-8 ovarian, 104%. In addition, the growth in the assay on OVCAR-5 ovarian is 103%; in the assay on OVCAR-4 ovarian, 101%; in the assay with SK-OV-3 ovarian it was 103%; in the assay with IGROV1 ovarian, 121%; in the assay on OVCAR-3 ovarian it was 99.5%; with HS 578T breast it was 118%. For the same molecule, in the assay on NCI/ADR-RES ovarian, the growth was 99.1%.
Regarding `N#Cc1ccc(-c2ccc(COc3ccc(CC4SC(=O)NC4=O)cc3)cc2)cc1` (stereo not drawn), the growth in the assay on SK-MEL-2 melanoma was 56.9%; in the assay on EKVX NSCLC, 48%; with SN12C renal, 74.4%; with UO-31 renal, 48.1%; with ACHN renal it was 52.4%; in the assay with CAKI-1 renal, 48.1%. Also, the growth in the assay with A498 renal was 99.7%; in the assay with CCRF-CEM leukemia it was 61.5%; in the assay with MOLT-4 leukemia, 37.8%; in the assay on SR leukemia it was 45.1%; in the assay with RPMI-8226 leukemia it was 48.5%; with OVCAR-8 ovarian, 58.3%. Besides, the growth was 96.2% in the assay on OVCAR-5 ovarian; 40.8% in the assay with OVCAR-4 ovarian; 69.9% in the assay on SK-OV-3 ovarian; 68.4% in the assay on IGROV1 ovarian; 64.7% in the assay with OVCAR-3 ovarian; 72.5% with HS 578T breast. Moreover, the growth with NCI/ADR-RES ovarian is 37.8%.
On to `CC1(C)C(=NO)C(C)(C)C1=NO`, for which the growth in the assay with SK-MEL-2 melanoma was 117%; in the assay on EKVX NSCLC it was 114%; in the assay with SN12C renal, 110%; in the assay on UO-31 renal it was 104%; in the assay on ACHN renal, 112%; in the assay with CCRF-CEM leukemia, 7.92% (active). In addition, the growth was 8.62% (active) in the assay on MOLT-4 leukemia; 103% in the assay on SR leukemia; 76.2% in the assay on RPMI-8226 leukemia; 113% in the assay with OVCAR-8 ovarian; 103% in the assay on OVCAR-5 ovarian; 115% in the assay on OVCAR-4 ovarian. Further, the figures for the growth in the assay on SK-OV-3 ovarian, in the assay with OVCAR-3 ovarian and with NCI/ADR-RES ovarian were 125%, 117% and 106%, respectively.
For `C=CC1=C(C)C2=NC1=CC1=NC(=CC3=C(C)C4=C(O)C(C(=O)O)C(=C5NC(=C2)C(C)C5CCC(=O)O)C4=N3)C(CC)=C1C` (stereo not drawn), the growth in the assay with SK-MEL-2 melanoma was 129%; with EKVX NSCLC it was 103%; with SN12C renal it was 101%; in the assay with UO-31 renal it was 73.6%; in the assay with ACHN renal, 98.7%; in the assay on CAKI-1 renal it was 101%. Also, the growth was 106% in the assay with A498 renal; 96.3% in the assay with CCRF-CEM leukemia; 96.9% with MOLT-4 leukemia; 95.5% in the assay with SR leukemia; 102% in the assay on RPMI-8226 leukemia; 107% in the assay with OVCAR-8 ovarian. Also, the growth in the assay on OVCAR-5 ovarian was 114%; with SK-OV-3 ovarian it was 119%; in the assay on IGROV1 ovarian, 106%; in the assay with OVCAR-3 ovarian it was 107%; in the assay on HS 578T breast it was 105%; with NCI/ADR-RES ovarian, 114%.
Take `COc1cc2c(O)n(CCCN3CCOCC3)c3c4cnc5cccc(c(=O)c3c2cc1OC)c54`: the growth was 45.6% in the assay on SK-MEL-2 melanoma; 63.5% in the assay on EKVX NSCLC; 14.1% in the assay with SN12C renal; 30.2% with UO-31 renal; 12.2% in the assay on ACHN renal; 30% in the assay with CAKI-1 renal. Moreover, the growth in the assay on A498 renal was 56.1%; with CCRF-CEM leukemia, 15.1%; in the assay on MOLT-4 leukemia, 11.8%; with SR leukemia it was 20.5%; in the assay on RPMI-8226 leukemia, 14.8%; in the assay with OVCAR-8 ovarian, 39.9%. Further, the growth is 69% with OVCAR-5 ovarian; 48% in the assay on OVCAR-4 ovarian; 60.3% in the assay with IGROV1 ovarian; 62.9% in the assay on OVCAR-3 ovarian; 81.2% in the assay on HS 578T breast; 74.5% with NCI/ADR-RES ovarian.
As for `COc1cc(OC)cc(C(=O)Nc2cc(-c3cccnc3)nc(NCCCN3CCOCC3)n2)c1`, the growth was 84.1% in the assay on SK-MEL-2 melanoma; 103% with EKVX NSCLC; 86.4% in the assay with SN12C renal; 95.5% in the assay on TK-10 renal; 103% in the assay on ACHN renal; 101% in the assay on CAKI-1 renal. The growth was 83.3% with A498 renal; 90.8% in the assay with CCRF-CEM leukemia; 82.3% in the assay on MOLT-4 leukemia; 57.9% in the assay on SR leukemia; 79.1% in the assay on RPMI-8226 leukemia; 91.8% in the assay with OVCAR-8 ovarian. Further, the growth in the assay on OVCAR-5 ovarian was 100%; with OVCAR-4 ovarian, 117%; with SK-OV-3 ovarian, 93.9%; in the assay with IGROV1 ovarian it was 97.4%; in the assay with OVCAR-3 ovarian, 105%; in the assay with HS 578T breast, 69%. The growth in the assay on NCI/ADR-RES ovarian is 95.4%.
Consider `O=C(O)c1cc([N+](=O)[O-])ccc1Br`, for which the growth in the assay on SK-MEL-2 melanoma is 107%; in the assay on EKVX NSCLC, 98.5%; in the assay with SN12C renal it was 101%; in the assay on UO-31 renal, 86.3%; in the assay with ACHN renal, 94.2%; with A498 renal, 106%. Besides, the growth is 105% in the assay on CCRF-CEM leukemia; 99.8% in the assay with MOLT-4 leukemia; 112% with SR leukemia; 99% with RPMI-8226 leukemia; 101% with OVCAR-8 ovarian; 90.8% with OVCAR-5 ovarian. For the same molecule, the growth in the assay with OVCAR-4 ovarian is 99.2%; in the assay on SK-OV-3 ovarian, 113%; with IGROV1 ovarian, 103%; in the assay with HS 578T breast, 106%; in the assay with NCI/ADR-RES ovarian, 98.1%.
`CCCCCCCCCN(CCCCCCCCC)C(C)C(=O)c1ccc2cc(Br)c3ccccc3c2c1` (stereo not drawn): the growth in the assay with SK-MEL-2 melanoma was 125%; in the assay on EKVX NSCLC it was 72.6%; in the assay on SN12C renal, 79.8%; with UO-31 renal, 47.2%; with ACHN renal, 85.9%; with CAKI-1 renal, 71.5%. Moreover, the growth in the assay with A498 renal was 96.8%; in the assay on CCRF-CEM leukemia, 60.6%; with MOLT-4 leukemia, 86%; with SR leukemia, 7.35% (active); with RPMI-8226 leukemia, 68.7%; with OVCAR-8 ovarian, 94%. Moreover, the growth with OVCAR-5 ovarian was 80.4%; in the assay on OVCAR-4 ovarian, 85.7%; in the assay with SK-OV-3 ovarian it was 90.8%; in the assay with IGROV1 ovarian, 75.7%; in the assay on OVCAR-3 ovarian, 89.1%; in the assay on NCI/ADR-RES ovarian, 84.9%.
